Broadly, the inhibition is the drop in the measured response relative to a control, in per cent.

Here are results for 34 compounds from ChEMBL document CHEMBL1961873, “Compounds: GSK PKIS; Assays: Nanosyn kinase panel” (2012).

The first assay has as its target T1, Ephrin type-B receptor 4 (Homo sapiens) (UniProt P54760).
T1 sequence (whole entry): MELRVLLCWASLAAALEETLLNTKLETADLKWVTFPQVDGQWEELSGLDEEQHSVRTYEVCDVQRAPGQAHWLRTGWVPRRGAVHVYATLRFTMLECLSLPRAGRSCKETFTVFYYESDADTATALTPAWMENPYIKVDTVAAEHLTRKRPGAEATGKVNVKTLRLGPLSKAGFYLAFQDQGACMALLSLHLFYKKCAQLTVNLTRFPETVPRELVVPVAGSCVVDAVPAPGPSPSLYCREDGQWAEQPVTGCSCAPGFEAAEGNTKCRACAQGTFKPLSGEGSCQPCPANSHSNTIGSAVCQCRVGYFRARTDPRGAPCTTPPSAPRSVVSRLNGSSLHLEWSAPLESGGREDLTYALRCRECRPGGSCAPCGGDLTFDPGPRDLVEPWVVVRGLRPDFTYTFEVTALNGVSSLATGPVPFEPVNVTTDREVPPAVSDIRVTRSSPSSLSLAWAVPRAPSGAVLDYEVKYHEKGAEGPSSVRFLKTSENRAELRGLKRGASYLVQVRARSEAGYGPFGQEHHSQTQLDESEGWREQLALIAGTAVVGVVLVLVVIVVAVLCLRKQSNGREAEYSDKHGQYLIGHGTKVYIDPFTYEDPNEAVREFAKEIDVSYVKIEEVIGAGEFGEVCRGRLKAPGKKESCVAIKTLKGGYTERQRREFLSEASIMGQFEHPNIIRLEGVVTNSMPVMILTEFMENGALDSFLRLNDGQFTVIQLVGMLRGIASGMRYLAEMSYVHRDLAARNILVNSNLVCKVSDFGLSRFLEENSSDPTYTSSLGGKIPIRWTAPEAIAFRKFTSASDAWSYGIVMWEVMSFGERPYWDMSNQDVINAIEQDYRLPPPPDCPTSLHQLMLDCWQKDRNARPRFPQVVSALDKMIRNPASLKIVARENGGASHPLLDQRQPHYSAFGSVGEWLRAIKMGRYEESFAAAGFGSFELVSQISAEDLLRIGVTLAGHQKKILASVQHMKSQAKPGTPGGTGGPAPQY
Particulars: at 0.1 µM.
For the compound `O=C(O[C@H]1CN[C@H](C#Cc2cc3ncnc(Nc4ccc(Cc5ccccc5)cc4)c3s2)C1)N1CCOCC1`, the inhibition was -0.73%.
For the compound `CCn1c(-c2nonc2N)nc2ccccc21`, the inhibition turned out to be 1.03%.
With `COc1ccc2[nH]c3c4[nH]c5ccc(OC)cc5c4c4c(c3c2c1)C(=O)NC4=O`, the inhibition was -0.01%.
Regarding `CCn1cc(-c2ccnc3[nH]ccc23)c(-c2cccc(NC(=O)Nc3ccc(OCc4ccccc4)cc3)c2)n1`, the inhibition is -1.27%.
On the same count and under the same terms, then `Fc1ccc(-c2nn3ncccc3c2-c2ccnc(Nc3ccc4c(c3)OCCO4)n2)cc1`, with 20.1%; and `CCN1CCC(CC(=O)Nc2n[nH]c3nnc(-c4cccc(F)c4F)cc23)CC1`, with -0.34%.
Take `CC(C)COC(=O)c1ccc2c(c1)/C(=C/Nc1ccc(S(N)(=O)=O)cc1)C(=O)N2`: the inhibition was -1.38%.
As for `COC(=O)Nc1nc2ccc(S(=O)(=O)c3ccc(NC(=O)Nc4cc(C(F)(F)F)ccc4F)cc3)cc2[nH]1`, the inhibition amounted to 2.15%.
Consider `CCOc1ccc2c(-c3ccnc(Nc4cccc(C(F)(F)F)c4)n3)cnn2n1`, for which the inhibition amounted to 1.01%.
As for `COc1cccc(-n2ncc3c(N/N=C/c4ccc(F)cc4)ncnc32)c1`, the inhibition stood at 1.79%.
The same measure, in the same setting: then `COc1cc(Nc2nccc(Nc3ccc4c(C)n[nH]c4c3)n2)cc(OC)c1OC`, with 11.2%; and `CC1=C(C(=O)Nc2cc(Cl)c3[nH]ncc3c2)C(c2ccc(C(F)(F)F)cc2)CC(=O)N1` (configuration not stated), with -1.21%.
Regarding `CCn1c(-c2nonc2N)nc2c(C#CC(C)(C)O)ncc(OC3CCNCC3)c21`, the inhibition stood at 1.92%.
For the compound `CNC(=O)c1cccc(C#Cc2cncnc2Nc2ccc(OCc3cccc(F)c3)c(Cl)c2)c1`, the inhibition is -1.02%.
On the same count and under the same terms, the figure for `COc1ccc(-c2cc3c(N)ncnc3o2)cc1` is 0.49%; for `COc1cc(/C=N/Nc2ncnc3[nH]ncc23)ccc1O` it is 5.34%.
Take `COc1cc2ncn(-c3cc(OCc4ccccc4C(F)(F)F)c(C(=O)N(C)C)s3)c2cc1OC`: the inhibition was -1.02%.
With `NS(=O)(=O)c1ccc(Nc2ncc(-c3ccccc3)o2)cc1`, the inhibition is 2.27%.

The target in a further assay is T1, Ephrin type-B receptor 4 (Homo sapiens). Particulars: at 1 µM.
As for `CCCN(CCS(C)(=O)=O)Cc1ccc(-c2ccc3ncnc(Nc4ccc(OCc5cccc(F)c5)c(Cl)c4)c3c2)o1`, the inhibition turned out to be 1.36%.
On the same count and under the same terms, then `Cc1ccc2c(-c3ccnc(Nc4ccccc4)n3)c(-c3ccc(F)cc3)nn2n1`, with 56.9%; and `Fc1ccc(-c2cc(-c3c[nH]nc3-c3ccccn3)ccn2)cc1`, with 0.96%; and `FC(F)(F)c1cccc(-c2nn3ncccc3c2-c2ccnc(Nc3ccc4c(c3)OCCO4)n2)c1`, with 21.3%.
With `N#Cc1c(NC(=O)CN2CCOCC2)sc2c1CCCC2`, the inhibition was determined as 0.41%.
In the case of `c1ccc(COc2ccc(Nc3ncnc4ccc(-c5ccco5)cc34)cc2)cc1`, the inhibition turned out to be 1.67%.
Still for that read-out and setting: the figure for `Fc1ccc(-c2nn3ccccc3c2-c2ccncc2)cc1` is 4.73%.
Take `Cc1cccc(Nc2ncc(-c3ccccc3)o2)c1`: the inhibition came to 3.6%.
Still for that read-out and setting: the figure for `COc1cc2c(cc1Nc1nc(Nc3ccsc3C(N)=O)c3cc[nH]c3n1)N(C(=O)CN(C)C)CCC2(C)C` is 2.72%.
Consider `c1cc(-c2cnn3nc(N4CCOCC4)ccc23)nc(NC2CC2)n1`, for which the inhibition came out at 1.96%.
Regarding `CC(=O)NCc1cccc(C#Cc2cncnc2Nc2ccc(OCc3cccc(F)c3)c(Cl)c2)c1`, the inhibition came out at 2.91%.
On to `CC(=O)Nc1cccc(C#Cc2cncnc2Nc2ccc(OCc3cccc(F)c3)c(Cl)c2)c1`, for which the inhibition turned out to be 2.84%.
On the same count and under the same terms, then `Nc1nc(-c2cccc(Cl)c2)c(-c2ccc3ncccc3n2)s1`, with 3.57%; and `COc1ccc(-c2oc3ncnc(N)c3c2-c2ccc(NC(=O)Nc3cc(C(F)(F)F)ccc3F)cc2)cc1`, with 96.6%.
In the case of `CC(C)(CO)CNC(=O)c1ccc2c(c1)/C(=N/Nc1ccc(S(N)(=O)=O)cc1)C(=O)N2`, the inhibition is -0.62%.
The same measure, in the same setting: the figure for `CCNC(=O)O[C@H]1CN[C@H](C#Cc2cc3ncnc(Nc4ccc(OCc5cccc(F)c5)c(Cl)c4)c3s2)C1` is 4.36%.
As for `O=C(O[C@H]1CN[C@H](C#Cc2cc3ncnc(Nc4ccc(Cc5ccccc5)cc4)c3s2)C1)N1CCOCC1`, the inhibition was determined as 1.41%.
For the compound `CCn1c(-c2nonc2N)nc2ccccc21`, the inhibition came out at 1.88%.
In the case of `COc1ccc2[nH]c3c4[nH]c5ccc(OC)cc5c4c4c(c3c2c1)C(=O)NC4=O`, the inhibition is 4.21%.
As to `CCn1cc(-c2ccnc3[nH]ccc23)c(-c2cccc(NC(=O)Nc3ccc(OCc4ccccc4)cc3)c2)n1`, the inhibition amounted to 3.47%.
Same read-out and setting: the figure for `Fc1ccc(-c2nn3ncccc3c2-c2ccnc(Nc3ccc4c(c3)OCCO4)n2)cc1` is 64.8%.
Consider `CCN1CCC(CC(=O)Nc2n[nH]c3nnc(-c4cccc(F)c4F)cc23)CC1`, for which the inhibition worked out at 1.27%.
Still for that read-out and setting: then `CC(C)COC(=O)c1ccc2c(c1)/C(=C/Nc1ccc(S(N)(=O)=O)cc1)C(=O)N2`, with 1.51%; and `COC(=O)Nc1nc2ccc(S(=O)(=O)c3ccc(NC(=O)Nc4cc(C(F)(F)F)ccc4F)cc3)cc2[nH]1`, with 3.46%; and `CCOc1ccc2c(-c3ccnc(Nc4cccc(C(F)(F)F)c4)n3)cnn2n1`, with 2.81%.
In the case of `COc1cccc(-n2ncc3c(N/N=C/c4ccc(F)cc4)ncnc32)c1`, the inhibition was 3.45%.
`COc1cc(Nc2nccc(Nc3ccc4c(C)n[nH]c4c3)n2)cc(OC)c1OC`: the inhibition stood at 54.8%.
The same measure, in the same setting: the figure for `CC1=C(C(=O)Nc2cc(Cl)c3[nH]ncc3c2)C(c2ccc(C(F)(F)F)cc2)CC(=O)N1` (configuration not stated) is 0.29%; for `CCn1c(-c2nonc2N)nc2c(C#CC(C)(C)O)ncc(OC3CCNCC3)c21` it is 1.63%.
The same measure, in the same setting: then `CNC(=O)c1cccc(C#Cc2cncnc2Nc2ccc(OCc3cccc(F)c3)c(Cl)c2)c1`, with 0.31%; and `COc1ccc(-c2cc3c(N)ncnc3o2)cc1`, with 0.16%.
The same measure, in the same setting: then `COc1cc(/C=N/Nc2ncnc3[nH]ncc23)ccc1O`, with 20.9%; and `COc1cc2ncn(-c3cc(OCc4ccccc4C(F)(F)F)c(C(=O)N(C)C)s3)c2cc1OC`, with 1.55%.
In the case of `NS(=O)(=O)c1ccc(Nc2ncc(-c3ccccc3)o2)cc1`, the inhibition amounted to 1.72%.
